Hit rate of the full screen: of about 16,000 compounds, about 2,600 (16%) were called active. About 20% were inconclusive and are not listed. The call rests on the fitted dose curve; in most records, active means well fitted curve in the direction sought with a large enough effect; inconclusive means small, poorly fitted or top-dose-only effect, or effect the other way; inactive means no such curve, though single readings can be large or run the other way. A selection follows. Peptide text beside a SMILES is read from it.
target: Cytochrome P450 2D6 (Homo sapiens) (UniProt P10635); assay: Cytochrome panel assay with activity outcomes; conditions: recombinant CYP, pro-luciferin dealkylation, luminescence, p450-cyp2d6; series mostly up to 57.1 µM; activity, negative = inhibition: at the top concentration
On the % scale 0 is the no-effect control and ±100 the full control effect.

Sequence of Cytochrome P450 2D6 (Homo sapiens) (P10635 whole entry, looked up): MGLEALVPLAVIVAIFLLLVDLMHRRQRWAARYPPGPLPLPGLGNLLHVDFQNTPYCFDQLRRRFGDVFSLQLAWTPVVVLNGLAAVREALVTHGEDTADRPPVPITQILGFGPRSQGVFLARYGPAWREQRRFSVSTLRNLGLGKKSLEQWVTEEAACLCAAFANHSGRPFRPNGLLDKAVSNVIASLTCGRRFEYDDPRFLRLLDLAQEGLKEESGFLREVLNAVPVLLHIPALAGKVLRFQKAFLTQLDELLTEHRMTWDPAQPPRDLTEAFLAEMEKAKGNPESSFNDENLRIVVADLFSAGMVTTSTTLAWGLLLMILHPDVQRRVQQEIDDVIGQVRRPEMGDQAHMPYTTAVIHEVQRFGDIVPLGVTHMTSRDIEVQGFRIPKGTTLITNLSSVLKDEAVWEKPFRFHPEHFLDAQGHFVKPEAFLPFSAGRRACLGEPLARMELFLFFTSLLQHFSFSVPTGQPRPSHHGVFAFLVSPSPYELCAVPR

activity, negative = inhibition, inactive:
Cc1ccc(-c2cc(-c3nnc(SCC(=O)NC(C)C(C)C)n3N)c3ccccc3n2)cc1 (centres undefined) -4.49%
Cn1cc(C(=O)c2cccc(Cl)c2Cl)cc1C(=O)O 0.979%
CC1CCN(C(=S)c2ccc(O)cc2)CC1 -3.59%
CN(/C=C/C(=O)C(F)(F)F)Cc1ccccc1 0.82%
CCC(=O)N[C@@H]1Cc2ccccc2[C@@H](c2ccccc2)C1 -2.56%
C[C@@H](NC(=O)/C(C#N)=C/c1ccc(O)c(O)c1)c1ccccc1 -7.05%
CCOC(=O)C1=C(C)NC(=O)N[C@@H]1c1coc2cc(C)cc(C)c2c1=O 0.866% [at 11.4 µM]
COc1cc(C(=O)Nc2ccc3c(c2)OCCO3)c(-n2cnnn2)cc1OC -12.8%
COc1cc(/C=N/NC(=O)c2cccc([N+](=O)[O-])c2)ccc1OCc1ccc(C)cc1 -1.87%
CC(=O)N(NC(=O)c1ccccc1Cl)C1CC(=O)N(c2ccc(C)cc2)C1=O (centres undefined) 4.28%
COC(=O)c1cc(NC(=O)/C=C/c2ccc3c(c2)OCO3)cc(C(=O)OC)c1 -15.2%
Cc1nc2cnc(Oc3ccccc3)nc2n(C)c1=O 1.84%
CC1(C)CC(=O)C/C(=N/NC(=O)CCCOc2ccc(Cl)cc2Cl)C1 -22.8%
COc1ccc(C(=O)NC(C)c2cc(OC)c(OC)cc2Br)cc1 (centres undefined) -12.9%
CCn1c(Cc2ccccc2)nnc1SCC(=O)NC(C)(C)C 1.85%
CCOC(=O)CCN1C(=O)[C@H]2[C@H]3[C@H](O)[C@H](O)C/C(=N/OC[C@@H](O)COCc4ccco4)[C@H]3CC[C@@H]2C1=O 8.09% [at 11.4 µM]
CC(=O)Nc1nc(NC(C)=O)c2[nH]c(CO)nc2n1 -2.84% [at 11.4 µM]
C=C(CC)C(=O)c1ccc(OCC(=O)O)c(Cl)c1Cl 1.74% [at 25.6 µM]
O=C(Cn1cnc([N+](=O)[O-])c1)NCc1ccc(F)cc1 -12.5%
O=c1n(CCCN2CCN(c3cccc(Cl)c3)CC2)nc2ccccn12 -11%
CC(=O)N1CC(=O)N(OCc2ccccc2)C1c1ccc(Cl)cc1Cl (centres undefined) 0.615%
CC(C)C(=O)NCCn1ccc2ccccc21 -12.4%
COCCn1c(=O)c(-c2cccs2)nc2cncnc21 -11.4%
COc1ccc(NC(=O)N2CCC3(CC2)CCN(S(C)(=O)=O)CC3)cc1 -3.87%

AC50, active:
Cn1c(-c2ccccc2)cnc1N 11200 nM
C=CCSc1nc(C)cc(/C=C\c2ccccc2)c1C#N 2820 nM
Clc1ccc(CSC2=NCCN2)cc1Cl 3160 nM
CCN(Cc1ccccc1)Cc1cccc([N+](=O)[O-])c1 794 nM

AC50, inactive:
CC(=O)N[C@@H](CC(=O)O)C(=O)N[C@@H](CCC(=O)O)C(=O)O (Ac-Asp-Glu-OH)

— PubChem BioAssay AID1851 (National Center for Advancing Translational Sciences (NCATS), 2009)
